From PubChem BioAssay AID1866 (The Scripps Research Institute Molecular Screening Center, 2009) come the findings set out here.

A word on the inhibition: it is the change of the read-out against control, counted positive when it falls.

The whole screen tested about 1,300 compounds, of which about 40 (3%) were called active. The list is a sample of the results. Values without a mark were called inactive.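 Rule for the calls: active = inhibition above that campaign's mean inhibition plus 3 SD (cut at about 0.46% in these data); inactive = the rest.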

The assay deals with Beta-lactamase TEM (Escherichia coli) (UniProt P62593). Put plainly: inhibition of purified E. coli TEM-1 enzyme – biochemical, epi-absorbance, HTS, counter-screen for VIM-2 inhibitor project (AID 1866).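 Note: 0% = TEM-1 with DMSO and 100% = TEM-1 with 100 µM potassium clavulanate.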 The note with it: Purified TEM-1, nitrocefin hydrolysis, epi-absorbance fluorescence; at 5.6 µM; active compounds read high. A general note: The purpose of a counterscreen is to sort out artefacts and off-target activity.
Chain of Beta-lactamase TEM (Escherichia coli) (P62593 whole entry, looked up): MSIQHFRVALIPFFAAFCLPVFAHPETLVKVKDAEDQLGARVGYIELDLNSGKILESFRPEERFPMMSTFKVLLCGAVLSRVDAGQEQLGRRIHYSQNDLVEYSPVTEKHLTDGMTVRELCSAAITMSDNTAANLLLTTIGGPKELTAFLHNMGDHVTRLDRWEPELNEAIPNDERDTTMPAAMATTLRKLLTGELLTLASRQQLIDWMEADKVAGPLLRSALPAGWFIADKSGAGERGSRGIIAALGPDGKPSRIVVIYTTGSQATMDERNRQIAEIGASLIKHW
In the case of `COc1ccc(CCn2c(=N)c(C(=O)NCC3CCCO3)cc3c(=O)n4cccc(C)c4nc32)cc1OC` (configuration not stated), the inhibition is -5.02%.

Regarding `Cc1nc2ccccc2c2oc(C(=O)NCCCN3CCC(C)CC3)cc12`, the inhibition is -6.75%.

Take `CNC(=O)c1ccsc1NC(=O)c1ccc(S(=O)(=O)N2CCOCC2)cc1`: the inhibition was -7.75%. `Fc1ccc(-c2ccc(CNCc3ccccn3)o2)cc1Cl`: the inhibition is -5.72%. For `CCN(CC)c1ccc2cc(C(N)=O)/c(=N\NC(=O)c3ccncc3)oc2c1`, the inhibition is -8.43%. As to `O=C(COc1cc2oc(=O)c3c(c2cc1Cl)CCC3)NCCCN1CCOCC1`, the inhibition is -0.53%.

As to `CCN1CCN(CCNC(=O)c2ccc3c(c2)NC(=O)/C(=C\c2ccc(OC)c(OC)c2)S3)CC1`, the inhibition was -9.31%. For `COc1ccc(-c2nn3c(-c4ccccc4)nnc3s2)cc1OC`, the inhibition was -11.4%. With `CCOC(=O)N1CCN(C(=O)C2CCN(c3ncnc4c3sc3cccc(F)c34)CC2)CC1`, the inhibition is -5.6%. `CCN(CC)CCOc1ccc2c(c1)C(=NNC(=O)c1ccccn1)c1cc(OCCN(CC)CC)ccc1-2`: the inhibition is -8.91%.

Consider `COc1ccc(Nc2cc(C)nc(-n3nc(C)cc3C)n2)cc1`, for which the inhibition was -7.46%. `NC(=O)C1CCN(C(=O)COc2ccc3c4c(c(=O)oc3c2)CCC4)CC1`: the inhibition is -5.63%. In the case of `Cn1c(-c2sccc2OCc2cccc(C(F)(F)F)c2)n[nH]c1=S`, the inhibition was -7.73%. With `CCOc1cc(/C=C2\SC(N3CCCCC3)=NC2=O)ccc1O` the figure was -8.67%; with `COC(=O)c1c(NC(=O)c2ccc(S(=O)(=O)N3CCOCC3)cc2)sc2c1CCN(C(C)C)C2`, -6.47%. With `Cc1ccc(Cl)cc1-c1ccc(/C=N/n2cnnc2)o1` the figure was -6.18%; with `CCN1CCCC1CNC(=O)c1cc2c(=O)n(C)c3ccccc3c2n1C` (configuration not stated), -6.31%; with `COc1ccc(Cc2nnc(NS(=O)(=O)Cc3ccccc3)s2)cc1`, -3.28%. On to `Cc1cc(NCc2ccco2)n2c(nc3ccccc32)c1C#N`, for which the inhibition is -6.6%.

Take `CC(=O)c1ccc(-c2ccc(Cn3c(C)nc4cc(N)c(C)nc43)cc2)cc1`: the inhibition is -6.56%. As for `CC(NS(=O)(=O)c1ccccc1)c1n[nH]c(=S)n1-c1ccccc1` (configuration not stated), the figure is -5.56%. Turning to `O=C1Nc2cc(C(=O)N3CCC(N4CCCCC4)CC3)ccc2S/C1=C\c1ccccc1`, the inhibition was -5.79%. With `CCc1cc(=O)oc2cc(C)cc(OCC(=O)N3CCC[C@@H]3C(=O)O)c12` the figure was -5.9%. On to `O=C(NC(=S)Nc1ccccc1C(=O)O)c1ccc(-c2ccc(Br)cc2)o1`, for which the inhibition was -8.31%. With `CN(C)CCNc1ccc(-c2n[nH]c(=O)c3ccccc23)cc1[N+](=O)[O-]` the figure was -7.17%; with `Cc1cc(-c2ccc(/C=N/n3cnnc3)o2)c([N+](=O)[O-])cc1C`, -5.24%; with `C=CCn1c(-c2ccccc2OCC)n[nH]c1=S`, -3.6%.

With `CC(C)(C)CC(=O)Nc1nnc(SCC(=O)NCc2cccs2)s1`, the inhibition is -5.92%. As for `CCOc1cc(/C=C2\SC(N3CCCC(C)C3)=NC2=O)ccc1O` (configuration not stated), the figure is -1.56%. With `O=c1[nH]c(-c2ccccc2)c(-c2ccccc2)[nH]1` the figure was -4.67%. For the compound `COc1nc(N=C(N)N)nc2c(C)cccc12`, the inhibition is -4.69%. With `CN1CCN(c2ccc(NC(=O)c3ccc4c(c3)[nH]c(=O)n4Cc3ccc(F)cc3)cc2)CC1` the figure was -7.55%. With `CC1CCCC(C)N1CCCNC(=O)c1cc2c(=O)n(C)c3ccccc3c2n1C` (configuration not stated) the figure was -6.6%; with `Cn1c2ccccc2c(=O)c2c(O)cccc21`, -0.94%. With `CCCc1ccc(OCCNC(=O)c2ccco2)cc1` the figure was -6.4%; with `COC(=O)c1ccc(-c2noc(CN(Cc3ccccn3)CC3CCCO3)n2)cc1` (configuration not stated), -7.22%; with `COc1cc(/C=N/Nc2nn3cnnc3c3ccccc23)cc(OC)c1OC`, -3.82%.

In the case of `COc1cc(NC(=O)C2=C(C)OCCS2)c(Cl)cc1C(=O)NCCN1CCN(C)CC1`, the inhibition is -9.7%. For the compound `Nc1nnc2c(C(F)(F)F)nc3ccccc3n12`, the inhibition is -1.12%. With `Cc1cc(C)c2nc3nc(C)cc(C)c3c(N)c2c1` the figure was -4.56%; with `CCC1CCCCN1CCCNC(=O)c1cc2c(Cl)nc3ccccc3c2s1` (configuration not stated), -6.12%. As for `Clc1cc(-c2ccc(/C=N/n3cnnc3)o2)ccc1Br`, the figure is -5.72%. With `CCN1CCN(C(=O)Cn2nc(C)n3c(cc4c(OC)cccc43)c2=O)CC1` the figure was -7.04%; with `Cn1c(=O)c2c(nc(N3CCOCC3)n2CCNC2=NCCC2)n(C)c1=O`, -4.49%. For `COc1ccc(/C=N/N(C)C2=NS(=O)(=O)c3ccccc32)cc1OC`, the inhibition is -6.76%.

For the compound `COc1cc(-c2nn3c(-c4cccc(C)c4)nnc3s2)cc(OC)c1OC`, the inhibition was -6.23%. For `Cc1cccn2c(=O)c(C=O)c(Nc3ccc(S(N)(=O)=O)cc3)nc12`, the inhibition is -4.52%. As for `O=C(NCCCN1CCOCC1)c1cnn2c(-c3ccccc3)cc(-c3ccccc3)nc12`, the figure is -5.7%; as for `CCOCCCNc1c(CC)c(C)c(C#N)c2nc3ccccc3n12`, -5.82%. Turning to `Cc1ccc2nc(C)c3c(c2c1)N(c1ccccc1)CC3`, the inhibition is -5.53%. As to `Nc1cccc2c1C(=O)N(Cc1nnc(-c3ccccc3Br)o1)C2=O`, the inhibition was -0.93%. As for `Cc1cc([N+](=O)[O-])c(-c2ccc(/C=N/n3cnnc3)o2)cc1Cl`, the figure is -6.25%.
